Source: PubChem
D1 PAM = enhances dopamine response at the human D1 receptor; potentiation, % at 10 µM; AID 504651; 0.036% of 360,000 active; P21728; HEK293 TREx D1 cells, calcium flux, dopamine EC20 potentiation; in the data active means potentiation above about 30%; further: 0% is about no effect
Target sequence (P21728 whole entry, looked up): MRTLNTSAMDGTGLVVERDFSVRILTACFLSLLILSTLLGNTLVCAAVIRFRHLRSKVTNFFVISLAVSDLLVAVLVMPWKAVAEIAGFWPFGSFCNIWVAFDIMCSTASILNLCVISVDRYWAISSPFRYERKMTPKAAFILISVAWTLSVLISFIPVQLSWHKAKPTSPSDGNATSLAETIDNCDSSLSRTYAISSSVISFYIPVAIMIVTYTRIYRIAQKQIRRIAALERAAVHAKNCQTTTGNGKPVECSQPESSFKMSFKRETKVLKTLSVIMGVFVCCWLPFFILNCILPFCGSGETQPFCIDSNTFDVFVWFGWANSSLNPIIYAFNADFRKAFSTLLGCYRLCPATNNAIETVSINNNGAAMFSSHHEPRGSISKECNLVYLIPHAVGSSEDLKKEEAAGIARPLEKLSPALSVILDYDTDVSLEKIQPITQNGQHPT
D1 ag = agonists of human D1 dopamine receptor. 1% of 360,000 active. AID 504660. HEK293 T-REx D1 cells, calcium flux, agonist mode. activation, % at 2 µM; in the data active means activation above about 30%; further: 0% is about no effect
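Inducible HEK293 T-REx D1 cells, force-coupled to calcium signalling, were plated at 4000 cells/well with tetracycline and held overnight at 30 C. After no-wash calcium dye loading, compound-evoked calcium rise over 180 s flagged agonists.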
D1 antagonist = blocks dopamine activation of the human D1 receptor | P21728 | HEK293 TREx D1 cells, calcium flux, dopamine EC80; active compounds read low | activity change, negative = inhibition, % at 10 µM | 3.2% of 360,000 active | AID 504652; in the data active means activity change below about -30%; further: on the % scale 0 is the no-effect control and ±100 the full control effect
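Kinetic fluorescence of a calcium dye serves as the read-out. D1-expressing Hek293 Trex cells, induced overnight at 30 C, are exposed to compound for 180 s before an EC80 dopamine addition, then read 180 s further.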
D3 ag = agonists of human D3 dopamine receptor; P35462; D3R DiscoveRx beta-arrestin cells, luminescence, 90 min; max activation, %; 0.58% of 410,000 active; in the data active means max activation above about 30%; further: 0% is about no effect
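Agonist mode: compounds and dopamine controls were applied to plated cells for 90 min at 37 degrees C after an overnight attachment at 1500 cells/well. Luminescent read-out followed 30 - 60 minutes at room temperature with DiscoveRx detection reagent.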
D3 antag = antagonists of human D3 dopamine receptor. AID 652054. max response, negative = inhibition, %. P35462. 2.5% of 360,000 active. D3R cells, DiscoveRx beta-arrestin luminescence, antagonist mode; active compounds read low; in the data active means max response below about -50%; inconclusive means no clear call, values can overlap the other calls; further: on the % scale 0 is the no-effect control and ±100 the full control effect
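Cells plated overnight at 1500 cells/well, then exposed to library compounds with dopamine controls for 90 minutes at 37 degrees C. DiscoveRx reagent added for 30–60 minutes at room temperature; luminescence read, quantitative HTS format.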
Starred values were filed as active, the others as inactive; ? = inconclusive; . = not tested or not shown; ! = not active in a repeat. Sampled rows, rich in hits. Any-hit rate of the full collection: about 6.1%.

SMILES | D1 PAM | D1 ag | D1 antagonist | D3 ag | D3 antag
O=C(CN1C(=O)C2CCCCC2C1=O)Nc1ccc(OC(F)F)c(Cl)c1 (stereo unspecified) | -2 | 1 | -32* | -7 | -2
CN1C(=O)c2ccccc2Sc2ccc(NC(=O)NCc3ccc(Cl)cc3)cc21 | -2 | -1 | 2 | -8 | .
CCC(C)[C@H](NC(=O)NC1CCN(Cc2ccccc2)CC1)C(=O)OC (stereo partly specified) | -6 | 2 | -12 | -38 | -50*
O=C(CSc1nccn1-c1cccc(Cl)c1)Nc1ccc2c(c1)OCO2 | -1 | 1 | -6 | -4 | .
CN(C)CCCN(C(=O)c1ccc2c(c1)CCCC2)c1nc2ccc(Cl)cc2s1 | -6 | 18 | 9 | -10 | -88*
CCN1C(c2ccc(F)cc2)=CS/C1=C(\C#N)c1nnc2n1-c1ccccc1SC2 | -10 | 0 | -35* | -3 | 20
CC1CCCCN1C(=O)CN1CCC(c2nc3ccc(Cl)cc3[nH]2)CC1 (stereo unspecified) | -1 | 2 | -7 | 0 | -3
O=C(Cc1ccccc1)Nc1sc2c(c1C(=O)Nc1ccc(Cl)cc1)CCOC2 | 0 | 1 | -1 | . | .
CCC(C)NC(=O)Cn1c(=O)n(-c2ccc(Cl)c(Cl)c2)c(=O)c2c(C)c(C(=O)N(CC)CC)sc21 (stereo unspecified) | 5 | 0 | -4 | 5 | .
COc1ccc(CCNC(=O)C2CCCN(c3nc4c(C)cc(C)cc4s3)C2)cc1OC (stereo unspecified) | -3 | 2 | -20 | 10 | .
O=C(Nc1ccc2ccccc2c1)c1ccccc1Cl | . | . | . | -3 | 10
O=C(NC1CCCCC1)C1CCN(S(=O)(=O)c2cccc3cccnc23)CC1 | -9 | 3 | -65* | -10 | -25
COc1cccc(OCC(=O)Nc2ccncc2)c1 | -7 | 6 | -10 | 5 | 3
CCCc1cc(C(=O)OCC(=O)N(CCC)c2c(N)n(Cc3ccccc3)c(=O)[nH]c2=O)sc1C | 40* | 24 | 61 | 19 | -14
O=C(COc1ccccc1F)Nc1nnc(SCc2cc(=O)n3ccccc3n2)s1 | 2 | 0 | -4 | 1 | .
CCCc1nc(SCC(=O)c2ccccc2)c2c(=O)n(C)c(=O)n(C)c2n1 | 9 | -1 | -17 | 31* | 37
COC(=O)c1ccc(NC(=O)C2CCN(S(=O)(=O)c3ccc4c(c3)CCCN4C(C)=O)CC2)cc1 | -4 | 0 | 11 | -5 | .
COC(=O)c1c(-c2cccs2)csc1NC(=O)c1cc(OC)c(OC)c(OC)c1 | 0 | 0 | -66* | 36* | .
CSc1ccc(OC2(C)CCN(Cc3ccc(OC(C)C)cc3)C2)cc1 (stereo unspecified) | . | . | . | -7 | ?
C=C(C)c1cccc(C(C)(C)NC(=O)N2CCN(CC)CC2)c1 | -9 | 0 | -1 | 7 | 10
CCN(CCNS(=O)(=O)c1ccc2c(c1)oc(=O)n2C)c1ccccc1 | -7 | 4 | -31* | 3 | 18
CC(CNC(=O)c1ccc(CSc2nc3ccncc3n2Cc2cccc(F)c2)cc1)c1ccccc1 (stereo unspecified) | -7 | 15 | -5 | -21 | .
O=C(COC(=O)C1CCC(=O)N1)Nc1cc(Cl)ccc1Cl (stereo unspecified) | 2 | 3 | -80* | 2 | 17
O=C(NCCN1CCN(C(=O)c2ccc(F)cc2)CC1)c1ccc(F)cc1 | 16 | 4 | -11 | -10 | -79*
O=C(c1ccc(Cl)c(Cl)c1)N1CCN(Cc2ccc3c(c2)OCO3)CC1 | -4 | -2 | 0 | -15 | 1
SMILES | D1 PAM | D1 ag | D1 antagonist | D3 ag | D3 antag
COc1ccc(N2CC(C(=O)N/N=C/c3cc([N+](=O)[O-])ccc3O)CC2=O)cc1 (stereo unspecified) | 1 | -1 | -2 | -2 | -52*
O=C(NCCCN1CCCCC1)c1ccc2c(=O)n(CCc3ccccc3)c(=O)[nH]c2c1 | -8 | 1 | -46* | -10 | 2
O=C(c1cccc(NS(=O)(=O)c2ccc(F)cc2)c1)N1CCN(c2ccccc2)CC1 | 2 | 4 | -42* | -1 | -6
CCCOc1ccccc1Cn1c(=O)sc2ccccc21 | -6 | 8 | 1 | 4 | .
CC1CCCN(CCCNC(=O)c2nn(C)c3c2CSc2ccccc2-3)C1 (stereo unspecified) | -3 | 3 | -11 | -17 | -66*
Cc1cnc(CNC(=O)c2ccc3sc([C@@H]4O[C@H](CO)[C@H](O)[C@H](O)[C@H]4O)nc3c2)cn1 | . | . | . | -5 | -50*
COc1ccc2[nH]c3c(c2c1)CCN1C(=O)C(CC(=O)NCCCn2ccnc2)C[C@H](C(=O)N(C(C)C)C(C)C)[C@@]31C (stereo partly specified) | . | . | . | 51* | 5
Cc1cccc(NC(=O)C2=C(O)c3ccccc3N(C)S2(=O)=O)c1 | 2 | 0 | 6 | 2 | ?
O=C1NC[C@H](CCCCN2CCN(Cc3ccccc3)C(=O)C2=O)N(CCC2CCCCC2)C1=O | . | . | . | 33* | -27
CCC(CC)C(=O)Nc1nc2c(s1)CC(C)CC2 (stereo unspecified) | -1 | 33* | -20 | -12 | .
COc1cccc(Cn2c(CNC(=O)c3cc([N+](=O)[O-])ccc3Cl)nc3cccnc32)c1 | 6 | 0 | -15 | -13 | .
CCOc1ccc(NC(=O)CN2CCSc3ccc(S(=O)(=O)N4CCCC4)cc32)cc1 | -1 | 2 | -20 | -7 | .
CC(=O)Nc1ccc(SC[C@H](Cc2ccccc2)N2CC[C@@H](O)CCC2=O)cc1 | -1 | -1 | -18 | -8 | -2
CCc1ccc(-n2c(=O)c3ccc(C(=O)NCCc4ccccc4)cc3n(Cc3ccccc3C#N)c2=O)cc1 | 0 | 3 | 7 | 5 | .
O=C(Nc1cccnc1)c1cc2nc(C3CC3)cc(C(F)(F)F)n2n1 | -1 | -1 | -31* | 7 | -22
CCOCc1c(C(=O)N2CCN(CCOc3ccc(Cl)cc3)CC2)oc2ccccc12 | 3 | 6 | -13 | 108* | -10
CCN1C(=NCC(C)C)N[C@@H](c2cccc(F)c2)C(C(=O)OC)=C1C | -2 | 6 | -33*! | 0 | -7
CC(C)(C)c1ccc(C(=O)N2CCC2(C)C(=O)Nc2cccc3ncccc23)cc1 (stereo unspecified) | . | . | . | 84* | -17
CN1CCN(c2nc(-c3ccccn3)nc3ccccc23)CC1 | -2 | 4 | 4 | 4 | -51*
Cc1ccc(C(C)NC(=S)NCc2ccc(F)cc2)c(C)c1 (stereo unspecified) | -6 | 51* | 0 | 0 | 5
C=Cc1ccc(CSc2nc(-c3ccccc3Cl)nc3c2Cc2c(CO)cnc(C)c2O3)cc1 | 0 | 3 | 4 | -1 | .
COc1ccc(C(=O)N2CCC(C(=O)Nc3ccc4c(c3)OCO4)CC2)cc1 | 2 | -1 | 25 | 1 | -16
CC1Cc2cc(S(=O)(=O)N3CCCCC3)ccc2N1C(=O)C1CCC1 (stereo unspecified) | -1 | 5 | -28 | -2 | 1
Cc1ccc(NC(=O)CN2C(=O)C(c3ccc(C)cc3)=NC23CCCCCC3)cc1 | -3 | 6 | -15 | -4 | .
